Assay results as given in PubChem BioAssay (Tox21).
Results filed as inconclusive are left out. Entries that show only a call come without a potency. Activity calls are given as the source filed them. The call rests on the fitted dose curve; in most records, active means well fitted cell-killing curve with a large enough effect in the repeat runs; inconclusive means weak or mixed curves, or effect the other way; inactive means no such curve, though single readings can be large or run the other way.

experiment: qHTS assay to identify small molecule antagonists of the sonic hedgehog signaling (Shh) pathway - cell viability counter screen (AID 1259367); conditions: NIH/3T3 Gli1-Luc viability, CellTiter-Fluor, 24 h; series mostly up to 92.4 µM; further: nearly all actives have a fitted effect of over 55% in size
Description: National Center for Advancing Translational Sciences [NCATS]
NIH Chemical Genomics Center [NCGC]
U.S. Environmental Protection Agency [EPA]
National Institutes of Environmental Health Sciences [NIEHS]
National Toxicology Program [NTP]
U.S. Food and Drug Administration [FDA]
The sonic hedgehog (Shh) pathway is essential for normal embryonic development. Dysregulation of the Shh pathway can cause severe developmental defects in organs. Therefore chemicals that interfere with the pathway are potential developmental toxicants. A cell line designated 3T3Gli1-Luc (DMB/OARSA/CFSAN/FDA, Laurel, MD), a NIH/3T3 derived clone containing stably integrated Gli1-Luc reporter is used to detect chemical interference of the Shh pathway, by changes in the expression of the firefly Luc gene under the control of the Gli1 transcriptional response element. This cell line was used to screen Tox21 libraries for identifying and prioritizing the potential developmental toxicants that interfere Shh pathway. Conditioned medium-stimulated mode was used to screen for chemicals inhibiting Shh signaling. The cytotoxicity of the compounds was tested in parallel by measuring the cell viability using CellTiter-Fluor assay system (Promega, Madison, WI) in the same wells.
Tox21 Assay Protocol Summary:
3T3 Gli1-Luc cells were dispensed at 2,000 per well in 5uL of culture medium into white solid bottom 1536-well plates (Greiner Bio-One, Monroe, NC) using a Multidrop Combi (Thermo Scientific, Waltham, MA) dispenser. The assay plates were incubated at 37 C and 5% CO2 for 4hr, and then 23nL of compounds dissolved in DMSO and positive control were transferred using a Pintool station (Wako, San Diego, CA). The compound transfer was followed by the addition of 1ul conditioned medium or assay buffer using two separate tips of Flying Reagent Dispenser (FRD, Aurora Discovery, San Diego, CA). The assay plates were incubated at 37C and 5% CO2 for 24hr. For viability read, after 23hr of compound treatment, 1uL of CellTiter-Fluor reagent (Promega Corporation, Madison, WI) was added to each well of the assay plates using Flying Reagent Dispenser (FRD, Aurora Discovery, San Diego, CA) and incubated the assay plates at 37C for 1hr. The fluorescence signal was quantified using a ViewLux plate reader (Perkin Elmer, Shelton, CT).
Potency means the concentration at half of the fitted maximal effect.

| Compound | Potency |
| --- | --- |
| Clc1ccc(C(OCCN2CCCCC2)c2ccccc2)cc1 (stereo not given) | inactive |
| CCBr | inactive |
| CCOP(=O)(OCC)SCCSCC | inactive |
| O=C(NCc1cccnc1)Nc1ccc([N+](=O)[O-])cc1 | inactive |
| Brc1ccccc1 | inactive |
| O=C(C(Cl)(Cl)Cl)C(Cl)(Cl)Cl | inactive |
| CCCC(=O)Cl | inactive |
| N#CCc1ccccc1 | inactive |
| CCCCN=C=O | inactive |
| CCOP(=S)(OCC)Oc1cc(Cl)c(Br)cc1Cl | inactive |
| CCOP(=O)(OCC)O/C(=C/Cl)c1ccc(Cl)cc1Cl | inactive |
| O=C(O)c1ccccc1C(=O)Nc1cccc2ccccc12 | inactive |
| CCOS(C)(=O)=O | inactive |
| C=CCC1([C@H](C)CCC)C(=O)NC(=O)NC1=O | inactive |
| Nc1nc(=S)[nH][nH]1 | inactive |
| CC(C)(CCl)C(=O)Cl | 12.2 µM (active) |
| CCCCCCCCCCOC(=O)c1ccccc1C(=O)OCCCCCCCCCC | inactive |
| O=Cc1ccc2c(c1)OCO2 | inactive |
| C[N+](C)(C)CCCl | inactive |
| COc1cc(CC(C)N)cc2c1OCO2 (stereo not given) | inactive |

| Compound | Potency |
| --- | --- |
| N#C/C(N)=C(/N)C#N | inactive |
| ClCCCCBr | inactive |
| O=C(CCl)c1ccc(Cl)cc1Cl | inactive |
| CC(C)(Cl)[N+](=O)[O-] | inactive |
| COC(=O)C(Br)CBr (stereo not given) | inactive |
| CC1C(=O)C[C@]2(C(C)C)C[C@H]12 (stereo not given in full) | inactive |
| O=S(=O)(Cl)c1ccccc1 | inactive |
| CCO[C@H]1O[C@@H]2OC3(C)CC[C@H]4[C@H](C)CC[C@@H]([C@H]1C)[C@@]24OO3 | inactive |
| COC(C)(C)CCC[C@H](C)C/C=C/C(C)=C/C(=O)OC(C)C | inactive |
| N#CCC#N | inactive |
| CCCN(CC1CC1)c1c([N+](=O)[O-])cc(C(F)(F)F)cc1[N+](=O)[O-] | inactive |
| CCOP(=S)(Oc1ccc([N+](=O)[O-])cc1)c1ccccc1 (stereo not given) | inactive |
| COP(=S)(Oc1cc(Cl)c(Br)cc1Cl)c1ccccc1 (stereo not given) | inactive |
| O=C(CBr)OCc1ccccc1 | inactive |
| C=C(C#N)CCC#N | inactive |
| CC(=O)NC1CCSC1=O (stereo not given) | inactive |
| CC[C@H]1C[C@H]2[C@@H]3CCC4=CC(=O)CC[C@@H]4[C@H]3CC[C@]2(C)[C@H]1O | inactive |
| CC1(C)[C@H](C=C(Cl)Cl)[C@@H]1C(=O)O[C@@H](C#N)c1cccc(Oc2ccccc2)c1 | inactive |
| Nc1ccc([N+](=O)[O-])cc1[N+](=O)[O-] | inactive |
| CC(C)N(CCC(C(N)=O)(c1ccccc1)c1ccccn1)C(C)C (stereo not given) | inactive |
